From the supplement of paper PMC8975748
Where a name gives a salt, the structure may show the parent alone. ± gives the standard deviation of the averaged measurements.

Legend:
[1] = test system: Saccharomyces cerevisiae BY4741 SeMeCo community; assay: mean cell size (pixel area) (pixels); higher = larger cells; conditions: 10 µM; 24 h; SM minimal medium
How it was run: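 Mean cell pixel area per well was measured in a four-plasmid fluorescent community of Saccharomyces cerevisiae BY4741, where every plasmid complements one auxotrophy and carries a fluorescent marker. Cells from an overnight preculture at OD600 = 1.0 were diluted to OD600 = 0.3 and dispensed at 70 µl into 384-well plates acoustically predosed with drug to a final 10 µM in SM medium. Incubation lasted 24 h, followed by paraformaldehyde fixation, automated confocal imaging and analysis in Harmony. Reported figures are averaged over 3 replicates. Same SeMeCo high-content imaging drug screen: Selleck FDA-approved drugs at 10 µM, 24 h in SM medium, 384-well plates, 3 replicates.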

[2] = test system: Saccharomyces cerevisiae BY4741 SeMeCo community; assay: z-score of subpopulation abundance vs DMSO median, subpopulation auxotrophic for L; higher = larger share of this subpopulation than in DMSO controls; conditions: 10 µM; 24 h; SM minimal medium; subpopulation (auxotrophy): L
How it was run: (§1)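 Cells of a Saccharomyces cerevisiae BY4741 community, carrying four plasmids that each restored one auxotrophy and encoded a distinct fluorescent protein, were pre-grown overnight to OD600 1.0 and diluted to 0.3. A 70 µl volume was added to 384-well plates acoustically predosed with library drugs (10 µM final) and grown 24 h in minimal SM medium. After paraformaldehyde fixation, automated confocal microscopy was used, with single-auxotroph fluorescent strains for thresholds and autofluorescence correction. The abundance of each subpopulation was scored as a z-score against the vehicle-well median.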

[3] = test system: Saccharomyces cerevisiae BY4741 SeMeCo community; assay: z-score of subpopulation abundance vs DMSO median, subpopulation auxotrophic for U; higher = larger share of this subpopulation than in DMSO controls; conditions: 10 µM; 24 h; SM minimal medium; subpopulation (auxotrophy): U
How it was run: as §1

[4] = test system: Saccharomyces cerevisiae BY4741 SeMeCo community; assay: z-score of subpopulation abundance vs DMSO median, subpopulation auxotrophic for LU; higher = larger share of this subpopulation than in DMSO controls; conditions: 10 µM; 24 h; SM minimal medium; subpopulation (auxotrophy): LU
How it was run: as §1

[5] = test system: Saccharomyces cerevisiae BY4741 SeMeCo community; assay: z-score of subpopulation abundance vs DMSO median, subpopulation auxotrophic for LM; higher = larger share of this subpopulation than in DMSO controls; conditions: 10 µM; 24 h; SM minimal medium; subpopulation (auxotrophy): LM
How it was run: as §1

[6] = test system: Saccharomyces cerevisiae BY4741 SeMeCo community; assay: z-score of subpopulation abundance vs DMSO median, subpopulation auxotrophic for HM; higher = larger share of this subpopulation than in DMSO controls; conditions: 10 µM; 24 h; SM minimal medium; subpopulation (auxotrophy): HM
How it was run: as §1

[7] = test system: Saccharomyces cerevisiae BY4741 SeMeCo community; assay: z-score of subpopulation abundance vs DMSO median, subpopulation auxotrophic for HU; higher = larger share of this subpopulation than in DMSO controls; conditions: 10 µM; 24 h; SM minimal medium; subpopulation (auxotrophy): HU
How it was run: as §1

[8] = test system: Saccharomyces cerevisiae BY4741 SeMeCo community; assay: z-score of subpopulation abundance vs DMSO median, subpopulation auxotrophic for UM; higher = larger share of this subpopulation than in DMSO controls; conditions: 10 µM; 24 h; SM minimal medium; subpopulation (auxotrophy): UM
How it was run: as §1

[9] = test system: Saccharomyces cerevisiae BY4741 SeMeCo community; assay: z-score of subpopulation abundance vs DMSO median, subpopulation auxotrophic for HL; higher = larger share of this subpopulation than in DMSO controls; conditions: 10 µM; 24 h; SM minimal medium; subpopulation (auxotrophy): HL
How it was run: as §1

[10] = test system: Saccharomyces cerevisiae BY4741 SeMeCo community; assay: z-score of subpopulation abundance vs DMSO median, subpopulation auxotrophic for HLU; higher = larger share of this subpopulation than in DMSO controls; conditions: 10 µM; 24 h; SM minimal medium; subpopulation (auxotrophy): HLU
How it was run: as §1

[11] = test system: Saccharomyces cerevisiae BY4741 SeMeCo community; assay: z-score of subpopulation abundance vs DMSO median, subpopulation auxotrophic for HLM; higher = larger share of this subpopulation than in DMSO controls; conditions: 10 µM; 24 h; SM minimal medium; subpopulation (auxotrophy): HLM
How it was run: as §1

[12] = test system: Saccharomyces cerevisiae BY4741 SeMeCo community; assay: z-score of subpopulation abundance vs DMSO median, subpopulation auxotrophic for LUM; higher = larger share of this subpopulation than in DMSO controls; conditions: 10 µM; 24 h; SM minimal medium; subpopulation (auxotrophy): LUM
How it was run: as §1

[13] = test system: Saccharomyces cerevisiae BY4741 SeMeCo community; assay: z-score of subpopulation abundance vs DMSO median, subpopulation auxotrophic for HLUM; higher = larger share of this subpopulation than in DMSO controls; conditions: 10 µM; 24 h; SM minimal medium; subpopulation (auxotrophy): HLUM
How it was run: as §1

[14] = test system: Saccharomyces cerevisiae BY4741 SeMeCo community; assay: z-score of prototroph abundance vs DMSO median; higher = larger share of this subpopulation than in DMSO controls; conditions: 10 µM; 24 h; SM minimal medium; subpopulation (auxotrophy): Prototroph
How it was run: as §1

[15] = test system: Saccharomyces cerevisiae BY4741 SeMeCo community; assay: z-score of subpopulation abundance vs DMSO median, subpopulation auxotrophic for H; higher = larger share of this subpopulation than in DMSO controls; conditions: 10 µM; 24 h; SM minimal medium; subpopulation (auxotrophy): H
How it was run: as §1

[16] = test system: Saccharomyces cerevisiae BY4741 SeMeCo community; assay: z-score of subpopulation abundance vs DMSO median, subpopulation auxotrophic for HUM; higher = larger share of this subpopulation than in DMSO controls; conditions: 10 µM; 24 h; SM minimal medium; subpopulation (auxotrophy): HUM
How it was run: as §1

[17] = test system: Saccharomyces cerevisiae BY4741 SeMeCo community; assay: z-score of subpopulation abundance vs DMSO median, subpopulation auxotrophic for M; higher = larger share of this subpopulation than in DMSO controls; conditions: 10 µM; 24 h; SM minimal medium; subpopulation (auxotrophy): M
How it was run: as §1

SMILES | mean cell size [1] | z-score of subpopulation abundance [2] | z-score of subpopulation abundance [3] | z-score of subpopulation abundance [4] | z-score of subpopulation abundance [5] | z-score of subpopulation abundance [6] | z-score of subpopulation abundance [7] | z-score of subpopulation abundance [8] | z-score of subpopulation abundance [9] | z-score of subpopulation abundance [10] | z-score of subpopulation abundance [11] | z-score of subpopulation abundance [12] | z-score of subpopulation abundance [13] | z-score of prototroph abundance [14] | z-score of subpopulation abundance [15] | z-score of subpopulation abundance [16] | z-score of subpopulation abundance [17]
NC[C@H]1O[C@H](O[C@H]2[C@H](O[C@@H]3O[C@H](CO)[C@@H](O)[C@H]3O)[C@@H](O)[C@H](N)C[C@@H]2N)[C@H](N)[C@@H](O)[C@@H]1O [Ribostamycin Sulfate] | 12.13 ± 0.035 | -0.39 | 0.39 | 0.09 | -0.67 | 0.04 | -0.5 | 0.36 | -0.49 | -0.07 | -0.38 | -0.84 | 0.36 | – | – | – | –
CC(C)(C)C(=O)OCOC(=O)[C@@H]1N2C(=O)[C@@H](/N=C/N3CCCCCC3)[C@H]2SC1(C)C [Pivmecillinam hydrochloride] | 12.3 ± 0.13 | 0.41 | 0.34 | 0.57 | – | -0.25 | – | -0.01 | 0.29 | -0.02 | -0.52 | -0.28 | -0.19 | -0.55 | 0.1 | – | –
C[C@]12CCC3=C4CCC(=O)C=C4CC[C@H]3[C@@H]1CC[C@@]2(O)CC#N [Dienogest] | 12.4 ± 0.18 | 0.12 | -0.87 | -0.52 | -0.44 | -0.11 | -0.02 | -0.39 | 0.26 | -0.53 | -0.38 | 0 | -0.14 | 0.42 | 0.11 | – | –
CO[C@@H]1[C@H](OC(=O)/C=C/C=C/C=C/C=C/C(=O)O)CC[C@]2(CO2)[C@H]1[C@@]1(C)O[C@@H]1CC=C(C)C [Fumagillin] | 12.24 ± 0.059 | – | 0.58 | 1.51 | 2.31 | 1.85 | 1.17 | 0.11 | – | 2.31 | 1.1 | 2.33 | 1.71 | -1.67 | 1.11 | 0.96 | –
CN[C@@H]1[C@H](O)[C@H](NC)[C@H]2O[C@@]3(O)C(=O)C[C@@H](C)O[C@H]3O[C@@H]2[C@H]1O [Spectinomycin 2HCl] | 12.6 ± 0.18 | -1.34 | 0.77 | -0.16 | -1.03 | -0.56 | 0.25 | 0.51 | -0.34 | 0.02 | -0.57 | -0.18 | -0.32 | -0.2 | -0.79 | – | –
O=c1ccn(C2CC(O)C(CO)O2)c(=O)[nH]1 (stereo not given) [2-deoxyuridine] | – | 1.75 | -1.16 | 0.31 | 0.89 | 0.04 | -1.08 | -0.82 | 1.21 | 0.49 | 0.54 | 0.23 | – | 0.08 | 0.07 | -0.27 | –
C=CCN1CCCC1CNC(=O)c1cc2nn[nH]c2cc1OC (stereo not given) [Alizapride HCl] | 12.3 ± 0.14 | 0.16 | 0.74 | 0.9 | – | -0.31 | 0.88 | 0.58 | -0.36 | 0.1 | – | 0.44 | 0.23 | -0.2 | -0.87 | 0 | –
O=[N+]([O-])c1ccc(O)c2ncccc12 [Nitroxoline] | 13.6 ± 0.5 | -0.84 | -2.48 | 12.2 | 4.84 | 27.9 | 16.3 | – | 22.6 | 24.8 | 65.9 | 11 | 36.6 | -16.6 | 9.75 | – | –
CO/N=C(\C(=O)N[C@@H]1C(=O)N2C(C(=O)O)=CCS[C@H]12)c1csc(N)n1 [Ceftizoxime sodium] | 12.3 ± 0.25 | – | -0.03 | -0.54 | -0.65 | -0.06 | -0.68 | 0.12 | -0.66 | -0.33 | -0.22 | -1.27 | -0.48 | 0.46 | -1.54 | 0.09 | –
Nc1c(CC(=O)O)cccc1C(=O)c1ccccc1 [Amfenac Sodium Monohydrate] | 12.78 ± 0.078 | -0.33 | 0.11 | -0.63 | 0.25 | 1.16 | – | -0.16 | -0.27 | 0.63 | 2.36 | -0.56 | 0.57 | 0.49 | -0.38 | – | –
CN(C)c1ccc(O)c2c1C[C@H]1C[C@H]3[C@H](N(C)C)C(=O)C(C(N)=O)=C(O)[C@@]3(O)C(=O)C1=C2O [Minocycline HCl] | – | -0.03 | 0.78 | 0.63 | 0.75 | -0.22 | -0.3 | 0.25 | 0.73 | 0.06 | 0.31 | 0.3 | – | – | – | -0.12 | –
Nc1ccc(S(=O)(=O)c2ccc(N)cc2)cc1 [Dapson] | 12.5 ± 0.26 | – | 0.04 | 0.91 | 0.51 | – | 0.31 | 0.45 | – | 0.22 | -0.14 | 0.92 | 0.06 | -0.54 | 0.61 | 0.6 | –
CC(C)NC(=N)NC(=N)Nc1ccc(Cl)cc1 [Proguanil] | 12.3 ± 0.13 | -1.12 | – | -0.48 | 0.02 | 0.11 | -0.55 | 0.61 | -0.81 | – | -0.27 | -0.3 | -0.44 | 0 | -0.88 | -0.17 | 0.65
COc1ccc2[nH]c([S@@+]([O-])Cc3ncc(C)c(OC)c3C)nc2c1 [NEXIUM (esomeprazole magnesium)] | – | – | -0.8 | – | 0.3 | 0.8 | 0.68 | -1.82 | 1.91 | 1.46 | 1.32 | 0.51 | -0.44 | -0.6 | 3.24 | -0.41 | –
CCN(CC)CCOCCOC(=O)C1(c2ccccc2)CCCC1 [Pentoxyverine Citrate] | 12.5 ± 0.13 | -0.03 | 0.17 | 0.06 | -0.24 | -0.96 | -0.94 | -0.39 | -0.72 | – | -0.05 | -0.26 | -0.26 | 0.37 | -0.71 | -1.14 | -0.67
